# Laboratory results as given in PubChem BioAssay AID624261 (National Center for Advancing Translational Sciences (NCATS), 2012).
# The list shows a part of the results. Active and inactive are the calls of the source. The call rests on the fitted dose curve.
# Biological target: Glutaminase kidney isoform, mitochondrial (Homo sapiens) (UniProt O94925)
# Experiment: qHTS for Inhibitors of Glutaminase (GLS): Hit Confirmation
# Conditions: biochemical glutaminase enzyme inhibition assay
# Description: Glutaminase (GLS) catalyzes the hydrolysis of glutamine into glutamate and ammonia. It plays a critical role in glutaminolysis, which is an important energy source for proliferating cells. It was shown that c-Myc, an oncogenic transcription factor known to regulate microRNAs and to stimulate cell proliferation, increases glutamine metabolism by stimulating the expression of GLS via direct suppression of miR23a and miR23b.
# GLS is also thought to play a pathogenic role on HAD using a human HIV-1 infected macrophage system. […] GLS inhibition limits glutamate release and provides neuroprotection against HIV-1 infected macrophages.
# The overall goal of this project is to identify small molecule inhibitors of GLS through quantitative high throughput screening (qHTS) of the MLSMR. A validated potent and selective inhibitor can be used as a tool molecule to further study the pharmacology of its target as well as explore its potential therapeutic application in cancer and inflammatory neurological disorders, such as HIV1-associated dementia (HAD) and multiple sclerosis. This is the hit confirmation in the primary assay data. […]
# Three 3 uL of hKGA is dispensed into black well 1536-well plates in 45 mM KH2PO4 (pH 8.2), 0.02% Tween-20. […] Plate is centrifuged for 25 sec before an initial fluorescence read is obtained on the ViewLux, after 30 min of RT incubation, the final read is taken on the ViewLux.
# Chain of Glutaminase kidney isoform, mitochondrial (Homo sapiens) (O94925 whole entry, looked up, canonical isoform): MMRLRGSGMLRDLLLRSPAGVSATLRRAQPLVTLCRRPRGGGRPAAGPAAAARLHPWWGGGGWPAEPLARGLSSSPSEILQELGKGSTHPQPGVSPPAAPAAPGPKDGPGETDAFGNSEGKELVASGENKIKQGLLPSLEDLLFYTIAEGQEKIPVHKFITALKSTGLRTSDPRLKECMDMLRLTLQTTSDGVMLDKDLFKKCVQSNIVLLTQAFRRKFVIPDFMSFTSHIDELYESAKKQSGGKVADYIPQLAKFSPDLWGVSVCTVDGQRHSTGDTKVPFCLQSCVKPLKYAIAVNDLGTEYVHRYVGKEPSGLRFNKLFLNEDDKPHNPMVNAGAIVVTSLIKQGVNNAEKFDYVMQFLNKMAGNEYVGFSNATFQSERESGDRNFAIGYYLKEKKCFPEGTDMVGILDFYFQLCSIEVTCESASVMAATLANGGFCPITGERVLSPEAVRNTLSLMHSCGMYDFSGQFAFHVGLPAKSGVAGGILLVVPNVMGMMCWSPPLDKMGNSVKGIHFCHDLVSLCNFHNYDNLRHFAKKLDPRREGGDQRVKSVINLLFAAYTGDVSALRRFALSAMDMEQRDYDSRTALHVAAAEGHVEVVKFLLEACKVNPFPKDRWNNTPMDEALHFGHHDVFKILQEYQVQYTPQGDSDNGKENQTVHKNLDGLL
row,Structure (SMILES),Potency
1,COc1cc(OC)c(S(=O)(=O)Nc2ccccc2C(=O)O)cc1S(=O)(=O)Nc1ccccc1C(=O)O,5.8 µM (active)
